Inconclusive results are not listed. Where a call stands in place of a potency, no number is given. A structure can be active in one record and inactive in another. Calls of active or inactive are those of the source. Unless noted, calls follow the shape of the dose curve; as a rule, active = well fitted curve in the direction sought with a large enough effect in the repeat runs; inconclusive = weak or mixed curves; inactive = no such curve, though single readings can be large; an effect the other way counts as inactive or inconclusive.
Experiments:
[1] = qHTS assay to identify small molecule antagonists of the estrogen related receptor (ERR) signaling pathway from Tox21 library - cell viability counter screen (AID 1224834); also: nearly all actives have a fitted effect of over 30% in size; also: potency is read from the fitted curve at half-maximal effect
How it was run: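 ERR reporter cells, 2,000 per well, rested 6 h, then exposed to compound in DMSO for 17.5 hours at 37 C. Viability read as fluorescence after 30 min with CellTiter-Fluor.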

[2] = molecular target: Luciferin 4-monooxygenase (Photinus pyralis) (UniProt P08659); experiment: qHTS assay to identify small molecule inhibitors of firefly luciferase (AID 1224835); also: nearly all actives have a fitted effect of over 25% in size; also: potency is read from the fitted curve at half-maximal effect
How it was run: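 Quantitative HTS format; KM concentrations of both substrates. Purified P. pyralis FLuc activity quantified from luminescence images.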

[3] = qHTS assay to identify small molecule agonists of the constitutive androstane receptor (CAR) signaling pathway - cell viability counter screen (AID 1224836); also: nearly all actives have a fitted effect of over 45% in size
How it was run: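 Compound titrations (15 concentrations) went onto HepG2-CYP2B6-hCAR cells 4 h after seeding, alongside PK11195 at a final 0.75 uM; a 23 h, 37 C/5% CO2 incubation preceded CellTiter-Fluor viability measurement.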

[4] = qHTS assay to identify small molecule antagonists of the constitutive androstane receptor (CAR) signaling pathway - cell viability counter screen (AID 1224837); also: nearly all actives have a fitted effect of over 45% in size
How it was run: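 HepG2 cells stably carrying hCAR and CYP2B6-2.2kb reporter, stimulated with 50 nM CITCO and compounds at 15 concentrations for 23 h at 37 C. Viability measured by CellTiter-Fluor fluorescence.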

[5] = molecular target: Nuclear receptor subfamily 1 group I member 3 (Homo sapiens) (UniProt Q14994); experiment: qHTS assay to identify small molecule antagonists of the constitutive androstane receptor (CAR) signaling pathway (AID 1224838); also: nearly all actives have a fitted effect of over 40% in size
How it was run: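 HepG2 cells stably carrying hCAR and a CYP2B6-2.2kb luciferase reporter, seeded 4 hrs before compound (15 concentrations). Stimulated with 50 nM CITCO for 24 hr at 37 C. ONE-Glo luminescence read after 30 min at room temperature.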

[6] = molecular target: Nuclear receptor subfamily 1 group I member 3 (Homo sapiens) (UniProt Q14994); experiment: qHTS assay to identify small molecule agonists of the constitutive androstane receptor (CAR) signaling pathway (AID 1224839); also: nearly all actives have a fitted effect of over 15% in size; also: potency is read from the fitted curve at half-maximal effect
How it was run: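 In this screen, CAR-driven CYP2B6 promoter activity is measured by luminescence in HepG2-CYP2B6-hCAR cells after 24 h with test compounds and 0.75 uM PK11195 (final concentration).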

[7] = qHTS assay to identify small molecule antagonists of the estrogen related receptor signaling pathway with the pleiotropic PPARgamma coactivator (PGC) from Tox21 10K library - cell viability counter screen (AID 1224840; active = well fitted cell-killing curve with a large enough effect in the repeat runs, not every such curve was filed as active; also: nearly all actives have a fitted effect of over 40% in size)
How it was run: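 PGC/ERR cells (2,000/well) plated 6 h, then compound-treated for 17.5 h at 37 C. Viability measured by CellTiter-Fluor fluorescence after 30 min at 37 C, multiplexed with the pathway assay.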

[8] = molecular target: Thyrotropin receptor (Homo sapiens) (UniProt P16473); experiment: qHTS assay to identify small molecule agonists of the thyroid stimulating hormone receptor (TSHR) signaling pathway (AID 1224843; calls by dose curve; also: nearly all actives have a fitted effect of over 45% in size)
How it was run: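 TSHR-expressing HEK293 cells (800 per well) were exposed to compounds for 30 min at room temperature. cAMP was then detected by HTRF competition with cAMP-d2 and anti-cAMP cryptate, read after 1 h at room temperature. Fifteen concentrations, triplicate.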

[9] = qHTS assay to identify small molecule agonists of H2AX (AID 1224845; active = well fitted activation curve with a large enough effect in the signal ratio in the repeat runs, not every such curve was filed as active; the % refers to the signal ratio)
How it was run: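 Wild-type CHO-K1 cells plated overnight, then exposed 3 hr at 37C to compounds at 15 concentrations (0.76% DMSO). Lysed, then HTRF anti-pH2AX(S139)-cryptate/anti-H2AX-d2 detection after 24 hr at room temperature; emissions 665 and 620 nm.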

[10] = qHTS assay to identify small molecule agonists of H2AX - cell viability counter screen (AID 1224847; calls by dose curve; also: top concentration of the series differs between compounds; nearly all actives have a fitted effect of over 30% in size)
How it was run: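 Read-out: CellTiter-Glo luminescence, 30 min RT. Cells: wild-type CHO-K1, 1000/well, 10% FBS, plated overnight at 37C. Treatment: 15 concentrations, 3 hr, 37C, 0.76% DMSO.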

[11] = qHTS RealTime-Glo MT Cell Viability Assay in HepG2 cells - 24 hour (AID 1224867); also: nearly all actives have a fitted effect of over 50% in size
How it was run: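 Viability was tracked continuously by NanoLuc luminescence from prosubstrate reduced by living HepG2 cells, at successive time points over 40 h of compound exposure. Cells with reagent were preincubated 5 h at 37 °C before compound addition.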

[12] = A CellTox Green Cytotoxicity Assay to monitor cytotoxicity in HEK293 cells - 0 hour (AID 1224869); also: nearly all actives have a fitted effect of over 50% in size
How it was run: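 HEK293 cells, 600/well, were preincubated 5 hours and then exposed to compounds at 37 C for up to 40 hours. A cell-impermeant cyanine dye staining dead-cell DNA was read by fluorescence at 0, 8, 16, 24, 32 and 40 h time points.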

[13] = qHTS assay to identify small molecule agonists of the hypoxia (HIF-1) signaling pathway - cell viability counter screen (AID 1224844; calls by dose curve; also: nearly all actives have a fitted effect of over 50% in size)
How it was run: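 HRE-bla ME-180 cells, 2,000/well in 0.5% dialyzed FBS medium, treated 17 h at 37C with compounds. Viability read in the same wells as the bla reporter, by CellTiter-Glo luminescence after 30 min at room temperature.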

[14] = qHTS assay to identify small molecule agonists of the hypoxia (HIF-1) signaling pathway (AID 1224846; active = well fitted activation curve with a large enough effect in the signal ratio in the repeat runs, not every such curve was filed as active; the % refers to the signal ratio)
How it was run: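 HRE-bla ME-180 beta-lactamase reporter cells in medium with 0.5% dialyzed FBS, pre-incubated 5 h then exposed to compounds 17 h at 37C, 5% CO2; reporter induction read with CCF4-AM FRET substrate.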

[15] = qHTS RealTime-Glo MT Cell Viability Assay in HEK293 cells - 32 hour (AID 1224868); also: nearly all actives have a fitted effect of over 50% in size; also: potency is read from the fitted curve at half-maximal effect
How it was run: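 Viability tracked continuously by luminescence as live cells reduce a prosubstrate for NanoLuc; HEK293 cells preincubated 5 h, compound-treated at 37 C, and read at 0, 8, 16, 24, 32 and 40 h.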

[16] = qHTS assay to identify small molecule antagonists of the estrogen related receptor signaling pathway with the pleiotropic PPARgamma coactivator (PGC) from Tox21 10K library (AID 1224841; call rule not given here)
How it was run: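 PGC/ERR cell line, 2,000 cells/well, pre-incubated 6 hours at 37 C, then exposed to compounds for 18 hours at 37 C; luciferase read with One-Glo luminescence after 30 min at room temperature.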

[17] = qHTS assay to identify small molecule agonists of the estrogen related receptor signaling pathway with the pleiotropic PPARgamma coactivator (PGC) from Tox21 10K library (AID 1224842); also: nearly all actives have a fitted effect of over 15% in size
How it was run: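 PGC/ERR reporter cells (NTP line) were seeded 2,000 per well, rested 6 h at 37 C/5% CO2, then pin-dosed with compounds in DMSO for 18 h at 37 C; luciferase read by One-Glo luminescence after 30 min at room temperature.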

[18] = qHTS assay to identify small molecule antagonists of the estrogen related receptor (ERR) signaling pathway from Tox21 library (AID 1224848); also: nearly all actives have a fitted effect of over 50% in size
How it was run: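 Cells: ERR line, 2,000/well; 6 h preincubation 37 C/5% CO2. Cpd in DMSO via pin tool; 18 h, 37 C. ONE-Glo, 30 min RT, luminescence.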

[19] = qHTS assay to identify small molecule agonists of the estrogen related receptor (ERR) signaling pathway from Tox21 library (AID 1224849; calls by dose curve; also: nearly all actives have a fitted effect of over 15% in size); conditions: ERR reporter cell line, ONE-Glo luciferase, 18 h; at 92.4 µM (top of the series) unless noted
How it was run: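 ERR reporter cells (NTP line) pre-incubated 6 hours at 37 C, then exposed to compounds for 18 hours at 37 C. ONE-Glo luciferase luminescence was read after 30 minutes at room temperature.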

Nuclear receptor subfamily 1 group I member 3 (Homo sapiens), sequence (Q14994 whole entry, looked up): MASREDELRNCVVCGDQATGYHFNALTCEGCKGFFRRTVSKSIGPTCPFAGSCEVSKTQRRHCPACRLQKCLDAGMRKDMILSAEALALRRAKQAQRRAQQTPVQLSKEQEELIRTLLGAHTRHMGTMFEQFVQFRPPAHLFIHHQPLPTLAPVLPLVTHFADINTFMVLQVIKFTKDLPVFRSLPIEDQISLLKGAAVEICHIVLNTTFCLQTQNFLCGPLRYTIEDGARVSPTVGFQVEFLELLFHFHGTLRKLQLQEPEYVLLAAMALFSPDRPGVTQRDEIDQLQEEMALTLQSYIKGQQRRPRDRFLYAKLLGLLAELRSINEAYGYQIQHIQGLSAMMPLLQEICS
Luciferin 4-monooxygenase (Photinus pyralis), sequence (P08659 whole entry, looked up): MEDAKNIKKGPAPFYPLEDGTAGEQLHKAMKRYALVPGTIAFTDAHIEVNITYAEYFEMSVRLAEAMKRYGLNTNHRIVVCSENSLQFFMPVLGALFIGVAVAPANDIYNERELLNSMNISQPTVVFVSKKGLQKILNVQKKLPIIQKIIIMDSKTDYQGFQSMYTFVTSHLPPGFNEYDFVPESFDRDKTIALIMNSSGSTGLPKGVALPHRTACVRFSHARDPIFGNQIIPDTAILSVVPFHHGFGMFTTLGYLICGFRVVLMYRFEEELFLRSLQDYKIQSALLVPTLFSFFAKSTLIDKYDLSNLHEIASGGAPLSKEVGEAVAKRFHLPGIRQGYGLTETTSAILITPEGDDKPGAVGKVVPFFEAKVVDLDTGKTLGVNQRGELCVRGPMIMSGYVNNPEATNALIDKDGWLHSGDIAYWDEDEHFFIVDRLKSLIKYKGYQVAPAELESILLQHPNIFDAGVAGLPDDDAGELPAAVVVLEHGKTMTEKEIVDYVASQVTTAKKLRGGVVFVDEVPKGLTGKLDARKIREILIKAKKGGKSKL
Thyrotropin receptor (Homo sapiens), sequence (P16473 whole entry, looked up): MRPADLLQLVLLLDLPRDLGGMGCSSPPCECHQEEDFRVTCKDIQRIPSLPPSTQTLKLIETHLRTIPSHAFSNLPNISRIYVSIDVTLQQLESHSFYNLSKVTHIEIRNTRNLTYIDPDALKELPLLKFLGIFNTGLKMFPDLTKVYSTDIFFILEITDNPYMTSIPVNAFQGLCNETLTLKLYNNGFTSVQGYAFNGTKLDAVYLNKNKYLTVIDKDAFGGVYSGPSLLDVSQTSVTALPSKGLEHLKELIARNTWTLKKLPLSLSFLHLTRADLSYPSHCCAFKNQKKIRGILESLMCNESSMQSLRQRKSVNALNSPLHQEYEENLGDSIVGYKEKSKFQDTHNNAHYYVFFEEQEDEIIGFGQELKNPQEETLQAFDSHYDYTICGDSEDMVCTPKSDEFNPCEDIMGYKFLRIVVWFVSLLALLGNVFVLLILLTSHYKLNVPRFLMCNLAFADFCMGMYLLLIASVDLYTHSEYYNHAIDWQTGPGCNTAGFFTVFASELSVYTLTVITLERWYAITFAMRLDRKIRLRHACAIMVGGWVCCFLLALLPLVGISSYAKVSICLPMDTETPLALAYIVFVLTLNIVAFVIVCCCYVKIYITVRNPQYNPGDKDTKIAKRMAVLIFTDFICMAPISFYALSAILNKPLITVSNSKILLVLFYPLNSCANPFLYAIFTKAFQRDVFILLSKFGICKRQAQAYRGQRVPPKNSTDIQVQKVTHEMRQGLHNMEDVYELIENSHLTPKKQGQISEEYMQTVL

Structure (SMILES) | Potency [1] | Potency [2] | Potency [3] | Potency [4] | Potency [5] | Potency [6] | Potency [7] | Potency [8] | Potency [9] | Potency [10] | Potency [11] | Potency [12] | Potency [13] | outcome [14] | Potency [15] | Potency [16] | Potency [17] | Potency [18] | activity change, positive = activation [19]
O=C(CCS)OCC(COC(=O)CCS)(COC(=O)CCS)COC(=O)CCS | inactive | inactive | inactive | inactive | inactive | inactive | inactive | inactive | inactive | inactive | inactive | inactive | – | – | – | – | – | – | –
COc1ccc2nc(S(=O)Cc3ncc(C)c(OC)c3C)[nH]c2c1 (stereo not given) | 53.8 µM (active) and inactive | 31.3 µM (active) and inactive | inactive | inactive | inactive | 60.4 µM (active) and inactive | inactive | inactive | inactive | inactive | inactive | inactive | inactive | inactive | 21.6 µM (active) and inactive | – | – | – | –
Nc1ccc(S(=O)(=O)NCc2ccccc2)cc1 | inactive | inactive | inactive | inactive | inactive | inactive | inactive | – | inactive | inactive | inactive | inactive | inactive | inactive | inactive | – | – | – | –
CC(O)Cn1cnc2c1c(=O)n(C)c(=O)n2C (stereo not given) | inactive | inactive | inactive | inactive | inactive | – | inactive | – | inactive | inactive | inactive | inactive | inactive | – | inactive | inactive | inactive | inactive | 0.481% [at 42.5 µM] (inactive)
O=C(O)CNC(=O)c1ccccc1I | inactive | inactive | inactive | inactive | inactive | inactive | inactive | – | inactive | inactive | inactive | inactive | inactive | inactive | inactive | – | – | – | –
CSCC[C@H](NC(=O)[C@H](Cc1c[nH]c2ccccc12)NC(=O)CCNC(=O)OC(C)(C)C)C(=O)N[C@@H](CC(=O)O)C(=O)N[C@@H](Cc1ccccc1)C(N)=O | inactive | inactive | inactive | inactive | inactive | inactive | inactive | – | inactive | inactive | inactive | inactive | inactive | inactive | inactive | – | – | – | –
O=C(O)CCS | inactive | inactive | inactive | inactive | inactive | – | inactive | inactive | inactive | inactive | inactive | inactive | inactive | inactive | inactive | inactive | inactive | inactive | –
CC(C(=O)O)c1ccc(C(=O)c2cccs2)cc1 (stereo not given) | inactive | inactive | inactive | inactive | inactive | inactive | inactive | – | inactive | inactive | inactive | inactive | inactive | – | inactive | – | – | – | –

Source: PubChem BioAssay (Tox21)
